From PubChem BioAssay (NCATS)
Values joined by “and” are separate entries in the source; they are usually repeats but may differ in a detail not shown here. Equal entries are not always repeated. Results filed as inconclusive are left out. Active and inactive are the calls of the source. Unless noted, the call rests on the fitted dose curve; in most records, active means well fitted curve in the direction sought with a large enough effect; inconclusive means small, poorly fitted or top-dose-only effect, or another doubt; inactive means no such curve, though single readings can be large; an effect the other way counts as inactive or inconclusive.

Key:
[1] = qHTS assay for small molecule activators of the p53 signaling pathway (AID 651743; active means well fitted activation curve with a large enough effect in the signal ratio, not every such curve was filed as active; the % refers to the signal ratio; further: potency means the concentration at half of the fitted maximal effect; on activation: series mostly up to about 92 µM; % of control where 0% means no effect); conditions: HCT-116 p53RE-bla, beta-lactamase FRET ratio, 16 h; activation: active compounds read high
Summary of the method: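 Here HCT-116 cells with an integrated p53-responsive beta-lactamase gene were incubated with compounds (16 hours, 37 C) after a 5-hour plating period; beta-lactamase activity was detected as fluorescence intensity via B/G FRET substrate.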

[2] = Cell Viability - Jurkat (AID 426;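 active means dose-dependent loss of cell ATP signal giving a full or clear fitted curve, ranked by lower potency value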;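 further: potency means the concentration at half of the fitted maximal effect; cells exposed to compound for 40 hours at 37 °C before ATP read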); conditions: qHTS
Summary of the method: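 Luminescent ATP read-out (CellTiter-Glo, 20 min at room temperature) after 40 hr compound exposure at 37 °C of Jurkat E6-1 cells, 5000/well. Decreased ATP taken as cytotoxicity; AC50 from standard Hill equation.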

[3] = Cell Viability - H-4-II-E (AID 543);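 further: cells exposed to compound for 40 hours; on the % scale 0 is the no-effect control and ±100 the full control effect; nearly all actives have a fitted effect of over 35% in size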
Summary of the method: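 qHTS, rat hepatoma H-4-II-E, 1500 cells/well; 40 hr compound exposure, 37 °C; CellTiter-Glo ATP luminescence after 20 min RT; AC50 by standard Hill fit.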

[4] = Cell Viability - SH-SY5Y (AID 544);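 further: cells exposed to compound for 40 hours; 0% = DMSO alone and -100% = 100 µM tamoxifen; nearly all actives have a fitted effect of over 55% in size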
Summary of the method: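 SH-SY5Y, 1500 cells/well, 5 hr pre-incubation 37 °C; cpd 40 hr 37 °C; CellTiter-Glo 20 min RT; luminescence (ATP) read. qHTS concentration-response, Hill fit → AC50. Tamoxifen, doxorubicin as positive controls.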

[5] = Cell Viability - LYMP2-001 (AID 921);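 further: series mostly up to about 92 µM; 0% = DMSO only and full inhibition = tetraoctylammonium bromide control wells; nearly all actives have a fitted effect of over 70% in size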
Summary of the method: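 qHTS, 1536-well; lymphoblastoid cells, 24 hr compound, 37 C; ATP by CellTiter-Glo, 30 min RT; luminescence; Hill-fit AC50.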

[6] = MultiTox-Fluor Cytotoxicity Assay - LYMP1-002 - Dead Cells (AID 960); further: nearly all actives have a fitted effect of over 60% in size; further: potency means the concentration at half of the fitted maximal effect
Summary of the method: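 Readout: fluorescence at 485/520 from cell-impermeant bis-AAF-R110 cleaved by proteases leaking from damaged cells. LYMP1-002 lymphoblastoid line, 16 hr compound treatment at 37 C, concentration-response in qHTS format; Hill-equation AC50 values.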

[7] = Cell Viability - LYMP2-007 (AID 979);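 further: cells exposed to compound for 24 h before reading; 0% = DMSO only and the negative end = 92 µM tetraoctylammonium bromide; nearly all actives have a fitted effect of over 60% in size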
Summary of the method: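 qHTS cytotoxicity: 2500 cells/well, 5 hr 37 C settle, compound 24 hr 37 C, CellTiter-Glo 30 min RT, luminescence. Decrease in ATP = toxicity. AC50 by standard Hill equation; tetraoctylammonium bromide positive control.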

[8] = Cell Viability - LYMP2-012 (AID 982);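 further: cellular ATP by luciferase luminescence where a drop means cytotoxicity; cells exposed to compound for one day before reading; 0% = DMSO only and full loss = 92 µM tetraoctylammonium bromide; nearly all actives have a fitted effect of over 55% in size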
[9] = Cell Viability - LYMP2-014 (AID 983);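 further: series mostly up to about 92 µM; plate controls were DMSO only for no effect and 92 µM tetraoctylammonium bromide for full effect; nearly all actives have a fitted effect of over 50% in size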
Summary of the method: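 2500 cells/well, 5 hr 37 C; cpd 24 hr 37 C, complete medium; CellTiter-Glo 30 min RT, luminescence; ATP loss = toxicity; AC50 via Hill eqn; tetraoctylammonium bromide positive control.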

[10] = Cell Viability - LYMP2-016 (AID 984);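 further: cells exposed to compound for 24 hours at 37 °C; on the % scale 0 is the no-effect control and ±100 the full control effect; nearly all actives have a fitted effect of over 55% in size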
Summary of the method: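 Acute toxicity in a Coriell human lymphoblastoid line is scored as loss of intracellular ATP over 24 h of treatment in complete medium. CellTiter-Glo signal is fitted across concentrations with the Hill equation to give AC50.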

[11] = Cell Viability - LYMP2-018 (AID 985);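 further: plate controls were DMSO only for no effect and tetraoctylammonium bromide at 92 µM for full effect; nearly all actives have a fitted effect of over 50% in size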
Summary of the method: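 2500 cells/well; 5 hr 37 C; cmpd 24 hr 37 C, complete medium; CellTiter-Glo 30 min RT; luminescence. Tetraoctylammonium bromide positive control. AC50 via Hill fit.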

[12] = Cell Viability - LYMP2-020 (AID 986);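 further: series mostly up to about 92 µM; plate controls were DMSO only for no effect and tetraoctylammonium bromide at 92 µM for full effect; nearly all actives have a fitted effect of over 55% in size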
Summary of the method: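 qHTS, 2500 cells/well; 5 hr then 24 hr compound exposure, 37 C; CellTiter-Glo luminescence after 30 min RT; ATP decrease taken as cytotoxicity; AC50 via Hill equation; tetraoctylammonium bromide positive control.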

[13] = Cell Viability - LYMP2-022 (AID 987)
Summary of the method: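 Luminescent ATP read-out (CellTiter-Glo, 30 min, RT) after 24 hr, 37 C compound exposure of 2500 human lymphoblastoid cells/well in complete medium. Cytotoxicity taken as concentration-dependent ATP loss; AC50 from standard Hill equation.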

[14] = Cell Viability - LYMP2-024 (AID 988);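 further: plate controls were DMSO only for no effect and 92 µM tetraoctylammonium bromide for full effect; nearly all actives have a fitted effect of over 60% in size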
Summary of the method: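 ATP-based luminescence (CellTiter-Glo, 30 min RT) after 24 h compound exposure at 37 C of 2500 lymphoblastoid cells/well; decrease in ATP taken as cytotoxicity. qHTS concentration-response fitted to standard Hill equation for AC50.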

[15] = qHTS assay for small molecule activators of the nuclear factor-kappa B (NF-kB) signaling pathway (AID 651749; active means well fitted activation curve with a large enough effect in the signal ratio; the % refers to the signal ratio; further: series mostly up to about 77 µM; % of control where 0% means no effect); conditions: NF-kB-bla ME-180 cells, beta-lactamase FRET ratio, 16 h; activation: active compounds read high
Summary of the method: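 Beta-lactamase reporter expression, controlled by NF-kB response elements in ME-180 cells, was quantified fluorometrically via FRET disruption; cells at 2,000/well had been incubated with 23 nL test compound for 16 hr.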

[16] = qHTS assay for environmental chemicals that activate the Aryl hydrocarbon Receptor (AhR) signaling pathway (AID 651777); conditions: 1A2-DRE human hepatoma cells, luciferase, 24 h; activation: active compounds read high; further: % of control where 0% means no effect; nearly all actives have a fitted effect of over 15% in size
Summary of the method: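 Stable CYP1A2 promoter/DRE-luciferase human hepatoma line treated 24 hr; One-Glo luminescence, 30 min RT.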

[17] = qHTS assay for small molecule agonists of the antioxidant response element (ARE) signaling pathway measured by Nrf2-dependant transcriptional activity (AID 720636; active means well fitted curve in the direction sought with a large enough effect in the repeat runs; an effect the other way counts as inactive or inconclusive;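 further: HepG2 cells with an ARE-driven luciferase reporter; % of control where 0% means no effect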)
Summary of the method: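 Reporter gene assay, HepG2 ARE-luc: 16 hr compound, 37 C, 5% CO2; read-out luciferase luminescence.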

[18] = target: Thyroid hormone receptor beta (Homo sapiens) (UniProt P10828); test: qHTS assay for small molecule agonists of thyroid hormone receptor beta signaling (AID 588545; calls by dose curve)
Sequence of Thyroid hormone receptor beta (Homo sapiens) (P10828 whole entry, looked up): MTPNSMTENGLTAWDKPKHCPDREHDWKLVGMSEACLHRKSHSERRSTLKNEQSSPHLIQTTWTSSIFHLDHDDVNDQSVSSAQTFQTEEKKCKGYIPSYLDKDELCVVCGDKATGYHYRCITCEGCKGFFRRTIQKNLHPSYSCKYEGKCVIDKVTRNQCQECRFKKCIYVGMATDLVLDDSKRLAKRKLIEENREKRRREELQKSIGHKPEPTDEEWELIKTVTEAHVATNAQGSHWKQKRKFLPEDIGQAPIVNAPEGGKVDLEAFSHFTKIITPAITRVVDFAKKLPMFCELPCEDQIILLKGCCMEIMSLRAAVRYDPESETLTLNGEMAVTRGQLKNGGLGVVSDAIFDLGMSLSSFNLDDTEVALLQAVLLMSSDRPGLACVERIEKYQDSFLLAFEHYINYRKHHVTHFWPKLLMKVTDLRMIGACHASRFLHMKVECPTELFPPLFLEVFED
Summary of the method: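 Cells (2500/well) were seeded, incubated 4 hrs at 37 C, dosed with a compound series, incubated 18 hrs, loaded with CCF4 dye for 2 hrs at RT, then read for fluorescence. Data were scaled between DMSO (0%) and 10 nM T3 (100%).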

[19] = target: Thyroid hormone receptor beta (Homo sapiens) (UniProt P10828); test: qHTS assay for small molecule antagonists of thyroid hormone receptor beta signaling (AID 588547; active means well fitted inhibition curve with a large enough effect in the signal ratio, with a control signal flat, not every such curve was filed as active; the % refers to the signal ratio;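 further: cells stimulated with 0.4 nM T3 agonist during compound exposure; series mostly up to about 77 µM; on the % scale 0 is the no-effect control and ±100 the full control effect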); conditions: TR-UAS-bla HEK293, beta-lactamase ratio, antagonist mode, 18 h
Summary of the method: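 TR-UAS-bla GripTite HEK293 cells in 2% charcoal/dextran FBS medium were preincubated 4 h at 37 C, given compound (0.59 nM to 92 uM) plus 0.4 nM T3 (final) for 18 h, then CCF4 for 2 h at RT; Hill fit gave IC50.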

[20] = qHTS for differential inhibitors of proliferation of Plasmodium falciparum line W2 (AID 1883); conditions: Potency: Plasmodium falciparum W2 proliferation inhibition;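 further: potency means the concentration at half of the fitted maximal effect; parasites grown with compound for 72 h before lysis and staining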

Nc1nc(N)c2nc(CNc3ccc(C(=O)NC(CCC(=O)O)C(=O)O)cc3)cnc2n1 (stereo unspecified)
active: Potency [1] 0.1 µM

CC(=O)/C=C/c1ccccc1
inactive: Potency [2] > 92 µM | outcome [3] | outcome [4] | outcome [5] | Potency [6] | outcome [7] | outcome [8] | outcome [9] | outcome [10] | outcome [11] | outcome [12] | outcome [13] | outcome [14] | activation [15] -1.47% | activation [16] -0.449% | Potency [17]

c1ccc2c(c1)-c1cccc3cccc-2c13
inactive: Potency [2] > 92 µM | outcome [3] | outcome [4] | outcome [5] | Potency [6] | outcome [7] | outcome [8] | outcome [9] | outcome [10] | outcome [11] | outcome [12] | outcome [13] | outcome [14] | Potency [18] | activity change % (negative = inhibition) [19] 3.57% | activation [1] 5.47% and -0.395% | activation [15] 0.379% | Potency [17]

Oc1ccccc1Cl
inactive: Potency [2] > 92 µM | outcome [3] | outcome [4] | outcome [5] | Potency [6] | outcome [7] | outcome [8] | outcome [9] | outcome [10] | outcome [11] | outcome [12] | outcome [13] | outcome [14] | Potency [18] | activity change % (negative = inhibition) [19] -7.68% | activation [1] -5.71% | activation [15] -1.13% | activation [16] 0.249% | Potency [17]

COC1=CC(=O)OC(CCc2ccc3c(c2)OCO3)C1 (stereo unspecified)
inactive: Potency [6] | outcome [9] | outcome [10] | Potency [18] | activity change % (negative = inhibition) [19] -2% | activation [1] -6.75% | activation [15] -0.795% | activation [16] 9.51% | Potency [17]

COc1cc([C@@H]2c3cc4c(cc3[C@H](O)C3COC(=O)[C@@H]32)OCO4)cc(OC)c1OC (stereo partly specified)
active: Potency [20] 11.2 µM

CC(C)COC(=O)c1ccccc1C(=O)OCC(C)C
inactive: Potency [2] > 92 µM | outcome [3] | outcome [4] | outcome [5] | outcome [7] | outcome [13] | outcome [14] | Potency [18] | activity change % (negative = inhibition) [19] 9.26% | activation [16] 0.543% | Potency [17]

Oc1ccccc1O
active: Potency [6] 20 µM | Potency [20] 10 µM

CN1[C@@H](CC(=O)c2ccccc2)CCC[C@H]1C[C@H](O)c1ccccc1
active: Potency [20] 3.98 µM

N#C/C(=C\c1ccc(O)c(O)c1)C(=O)NCCCNC(=O)/C(C#N)=C/c1ccc(O)c(O)c1
active: Potency [20] 2.24 µM

c1ccc(Nc2ccc3ccccc3c2)cc1
inactive: outcome [5] | outcome [7] | outcome [8] | outcome [9] | outcome [10] | outcome [11] | outcome [12] | outcome [13] | outcome [14] | Potency [18] | activity change % (negative = inhibition) [19] -6.28% | activation [1] -2.23% and -2.96% | activation [15] 0.513% and 2.05%

CCOC(=O)c1ccccc1N
inactive: Potency [2] > 92 µM | outcome [3] | outcome [4] | outcome [5] | Potency [6] | outcome [7] | outcome [8] | outcome [9] | outcome [10] | outcome [11] | outcome [12] | outcome [13] | outcome [14] | Potency [18] | activity change % (negative = inhibition) [19] 5.04% | activation [16] 1.49% | Potency [17]

CCCCCCCCCC[Si](C)(C)CCC(=O)NC(Cc1ccc(C)cc1)c1ccccc1 (stereo unspecified)
active: Potency [20] 3.16 µM

Nc1nc2ccc(Cl)cc2c2nc(-c3ccco3)nn12
active: Potency [20] 11.2 µM
